# Results from article PMC12529666, “Dysregulation of AGO2-miRNA dynamics underlies the AGO2-associated Lessel–Kreienkamp syndrome”.
# Substitutions are numbered along the chain they refer to.
# B1: ATATTCTG (ssRNA)
# RNA 1: GAGUUCUACAGUCCGACGAUCCCAACAUAUUCUGCACCUGGAAUUCUCGGGUGCCAA
# RNA 2: UGGAGUGUGACAAUGGUGUUUG
# DNA 1: GATCGTCGGACTGTAGAACTC
# DNA 2: TTGGCACCCGAGAATTCCA
# modifications: constant regions annealed to DNA blockers; guide miR-122 5' phosphate
# B2: GCGCTTTG (ssRNA)
# RNA 1: B1 RNA 1 with A27G, U28C, A29G, U30C, C32U
# RNA 2: UGGAGUGUGACAAUGGUGUUUG
# DNA 1: GATCGTCGGACTGTAGAACTC
# DNA 2: TTGGCACCCGAGAATTCCA
# modifications: constant regions annealed to DNA blockers; guide miR-122 5' phosphate
# B3: ATATTCCG (ssRNA)
# RNA 1: B1 RNA 1 with U33C
# RNA 2: UGGAGUGUGACAAUGGUGUUUG
# DNA 1: GATCGTCGGACTGTAGAACTC
# DNA 2: TTGGCACCCGAGAATTCCA
# modifications: constant regions annealed to DNA blockers; guide miR-122 5' phosphate
# B4: ATACCCTG (ssRNA)
# RNA 1: B1 RNA 1 with U30C, U31C
# RNA 2: UGGAGUGUGACAAUGGUGUUUG
# DNA 1: GATCGTCGGACTGTAGAACTC
# DNA 2: TTGGCACCCGAGAATTCCA
# modifications: constant regions annealed to DNA blockers; guide miR-122 5' phosphate
# B5: GCATTTTG (ssRNA)
# RNA 1: B1 RNA 1 with A27G, U28C, C32U
# RNA 2: UGGAGUGUGACAAUGGUGUUUG
# DNA 1: GATCGTCGGACTGTAGAACTC
# DNA 2: TTGGCACCCGAGAATTCCA
# modifications: constant regions annealed to DNA blockers; guide miR-122 5' phosphate
# B6: GCATCTCG (ssRNA)
# RNA 1: B1 RNA 1 with A27G, U28C, U31C, C32U, U33C
# RNA 2: UGGAGUGUGACAAUGGUGUUUG
# DNA 1: GATCGTCGGACTGTAGAACTC
# DNA 2: TTGGCACCCGAGAATTCCA
# modifications: constant regions annealed to DNA blockers; guide miR-122 5' phosphate
# B7: ACGCCTCG (ssRNA)
# RNA 1: B1 RNA 1 with U28C, A29G, U30C, U31C, C32U, U33C
# RNA 2: UGGAGUGUGACAAUGGUGUUUG
# DNA 1: GATCGTCGGACTGTAGAACTC
# DNA 2: TTGGCACCCGAGAATTCCA
# modifications: constant regions annealed to DNA blockers; guide miR-122 5' phosphate
# B8: ATGTTCCG (ssRNA)
# RNA 1: B1 RNA 1 with A29G, U33C
# RNA 2: UGGAGUGUGACAAUGGUGUUUG
# DNA 1: GATCGTCGGACTGTAGAACTC
# DNA 2: TTGGCACCCGAGAATTCCA
# modifications: constant regions annealed to DNA blockers; guide miR-122 5' phosphate
# B9: ACGTTCTG (ssRNA)
# RNA 1: B1 RNA 1 with U28C, A29G
# RNA 2: UGGAGUGUGACAAUGGUGUUUG
# DNA 1: GATCGTCGGACTGTAGAACTC
# DNA 2: TTGGCACCCGAGAATTCCA
# modifications: constant regions annealed to DNA blockers; guide miR-122 5' phosphate
# B10: ACGTTTTG (ssRNA)
# RNA 1: B1 RNA 1 with U28C, A29G, C32U
# RNA 2: UGGAGUGUGACAAUGGUGUUUG
# DNA 1: GATCGTCGGACTGTAGAACTC
# DNA 2: TTGGCACCCGAGAATTCCA
# modifications: constant regions annealed to DNA blockers; guide miR-122 5' phosphate
# B11: ATGCCCTA (ssRNA)
# RNA 1: B1 RNA 1 with A29G, U30C, U31C, G34A
# RNA 2: UGGAGUGUGACAAUGGUGUUUG
# DNA 1: GATCGTCGGACTGTAGAACTC
# DNA 2: TTGGCACCCGAGAATTCCA
# modifications: constant regions annealed to DNA blockers; guide miR-122 5' phosphate
# B12: ATACTCTA (ssRNA)
# RNA 1: B1 RNA 1 with U30C, G34A
# RNA 2: UGGAGUGUGACAAUGGUGUUUG
# DNA 1: GATCGTCGGACTGTAGAACTC
# DNA 2: TTGGCACCCGAGAATTCCA
# modifications: constant regions annealed to DNA blockers; guide miR-122 5' phosphate
# B13: GTGTTTTG (ssRNA)
# RNA 1: B1 RNA 1 with A27G, A29G, C32U
# RNA 2: UGGAGUGUGACAAUGGUGUUUG
# DNA 1: GATCGTCGGACTGTAGAACTC
# DNA 2: TTGGCACCCGAGAATTCCA
# modifications: constant regions annealed to DNA blockers; guide miR-122 5' phosphate
# B14: ATGCCTTG (ssRNA)
# RNA 1: B1 RNA 1 with A29G, U30C, U31C, C32U
# RNA 2: UGGAGUGUGACAAUGGUGUUUG
# DNA 1: GATCGTCGGACTGTAGAACTC
# DNA 2: TTGGCACCCGAGAATTCCA
# modifications: constant regions annealed to DNA blockers; guide miR-122 5' phosphate
# B15: GCATCCCG (ssRNA)
# RNA 1: B1 RNA 1 with A27G, U28C, U31C, U33C
# RNA 2: UGGAGUGUGACAAUGGUGUUUG
# DNA 1: GATCGTCGGACTGTAGAACTC
# DNA 2: TTGGCACCCGAGAATTCCA
# modifications: constant regions annealed to DNA blockers; guide miR-122 5' phosphate
# B16: GTGTCTCG (ssRNA)
# RNA 1: B1 RNA 1 with A27G, A29G, U31C, C32U, U33C
# RNA 2: UGGAGUGUGACAAUGGUGUUUG
# DNA 1: GATCGTCGGACTGTAGAACTC
# DNA 2: TTGGCACCCGAGAATTCCA
# modifications: constant regions annealed to DNA blockers; guide miR-122 5' phosphate
# B17: ATGTTTCG (ssRNA)
# RNA 1: B1 RNA 1 with A29G, C32U, U33C
# RNA 2: UGGAGUGUGACAAUGGUGUUUG
# DNA 1: GATCGTCGGACTGTAGAACTC
# DNA 2: TTGGCACCCGAGAATTCCA
# modifications: constant regions annealed to DNA blockers; guide miR-122 5' phosphate
# B18: ATACTTTG (ssRNA)
# RNA 1: B1 RNA 1 with U30C, C32U
# RNA 2: UGGAGUGUGACAAUGGUGUUUG
# DNA 1: GATCGTCGGACTGTAGAACTC
# DNA 2: TTGGCACCCGAGAATTCCA
# modifications: constant regions annealed to DNA blockers; guide miR-122 5' phosphate
# B19: GTACCTTG (ssRNA)
# RNA 1: B1 RNA 1 with A27G, U30C, U31C, C32U
# RNA 2: UGGAGUGUGACAAUGGUGUUUG
# DNA 1: GATCGTCGGACTGTAGAACTC
# DNA 2: TTGGCACCCGAGAATTCCA
# modifications: constant regions annealed to DNA blockers; guide miR-122 5' phosphate
# B20: GTATCTTG (ssRNA)
# RNA 1: B1 RNA 1 with A27G, U31C, C32U
# RNA 2: UGGAGUGUGACAAUGGUGUUUG
# DNA 1: GATCGTCGGACTGTAGAACTC
# DNA 2: TTGGCACCCGAGAATTCCA
# modifications: constant regions annealed to DNA blockers; guide miR-122 5' phosphate
# B21: ATGTCCTG (ssRNA)
# RNA 1: B1 RNA 1 with A29G, U31C
# RNA 2: UGGAGUGUGACAAUGGUGUUUG
# DNA 1: GATCGTCGGACTGTAGAACTC
# DNA 2: TTGGCACCCGAGAATTCCA
# modifications: constant regions annealed to DNA blockers; guide miR-122 5' phosphate
# B22: GTGTCTTG (ssRNA)
# RNA 1: B1 RNA 1 with A27G, A29G, U31C, C32U
# RNA 2: UGGAGUGUGACAAUGGUGUUUG
# DNA 1: GATCGTCGGACTGTAGAACTC
# DNA 2: TTGGCACCCGAGAATTCCA
# modifications: constant regions annealed to DNA blockers; guide miR-122 5' phosphate
# B23: GTACTCTA (ssRNA)
# RNA 1: B1 RNA 1 with A27G, U30C, G34A
# RNA 2: UGGAGUGUGACAAUGGUGUUUG
# DNA 1: GATCGTCGGACTGTAGAACTC
# DNA 2: TTGGCACCCGAGAATTCCA
# modifications: constant regions annealed to DNA blockers; guide miR-122 5' phosphate
# Molecular target: AGO2 L192P (Homo sapiens, UniProt Q9UKV8 1-859, L192P;S387D;S824A;S828D;S831D;S834A)
# Assay: RNA Bind-n-Seq (nitrocellulose filter binding and sequencing); miR-122 guide loaded in AGO2; 60 min incubation; 30 mM Tris pH 8.0, 100 mM potassium acetate, 2 mM magnesium acetate, 0.5 mM TCEP, 0.005% NP-40, 0.01 mg/ml yeast tRNA; 3 nM AGO2-miR-122, 100 nM RNA library; 60; high values mean tight binding
# Conditions: protein: recombinant; tags: His6 (N-terminal, pFastBac HTA)
# In short: (§1)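 Fold enrichment is each target's read fraction divided by its read fraction in the input library. Sf9 insect cells expressed His-tagged AGO2 from baculovirus; the protein was loaded with a synthetic guide RNA and purified by Ni-NTA and a biotinylated capture oligo. The bound RNA was extracted, reverse-transcribed, barcode-amplified and sequenced on Illumina.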
# AGO2 L192P, sequence (Q9UKV8 whole entry L192P/S387D/S824A/S828D/S831D/S834A): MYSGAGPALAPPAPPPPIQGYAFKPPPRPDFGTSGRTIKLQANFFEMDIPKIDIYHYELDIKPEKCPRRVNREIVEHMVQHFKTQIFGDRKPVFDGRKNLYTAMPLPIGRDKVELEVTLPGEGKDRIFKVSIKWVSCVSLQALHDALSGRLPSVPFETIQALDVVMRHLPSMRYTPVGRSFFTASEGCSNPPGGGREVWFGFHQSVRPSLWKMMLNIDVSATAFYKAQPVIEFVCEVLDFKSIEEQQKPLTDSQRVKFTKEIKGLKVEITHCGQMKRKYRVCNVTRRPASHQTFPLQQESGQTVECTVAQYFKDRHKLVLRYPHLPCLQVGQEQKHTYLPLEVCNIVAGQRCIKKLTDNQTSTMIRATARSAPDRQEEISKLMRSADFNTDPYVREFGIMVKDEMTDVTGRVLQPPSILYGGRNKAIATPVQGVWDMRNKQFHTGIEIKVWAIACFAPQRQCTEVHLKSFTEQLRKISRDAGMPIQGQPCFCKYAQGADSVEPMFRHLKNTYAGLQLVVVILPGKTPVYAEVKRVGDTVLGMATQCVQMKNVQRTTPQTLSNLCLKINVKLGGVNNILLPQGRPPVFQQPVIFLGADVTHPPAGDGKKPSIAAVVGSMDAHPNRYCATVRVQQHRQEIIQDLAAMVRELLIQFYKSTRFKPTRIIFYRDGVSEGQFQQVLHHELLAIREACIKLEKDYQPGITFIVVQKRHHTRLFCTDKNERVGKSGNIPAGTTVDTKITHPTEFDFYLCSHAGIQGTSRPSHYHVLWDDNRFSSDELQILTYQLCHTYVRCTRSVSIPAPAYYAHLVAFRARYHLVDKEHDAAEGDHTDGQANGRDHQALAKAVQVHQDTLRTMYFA
row,Binder,binding signal
1,B1,0.389 fold enrichment over input
2,B2,0.333 fold enrichment over input
3,B3,0.389 fold enrichment over input
4,B4,0.364 fold enrichment over input
5,B5,0.36 fold enrichment over input
6,B6,0.321 fold enrichment over input
7,B7,0.351 fold enrichment over input
8,B8,0.352 fold enrichment over input
9,B9,0.334 fold enrichment over input
10,B10,0.342 fold enrichment over input
11,B11,0.457 fold enrichment over input
12,B12,0.437 fold enrichment over input
13,B13,0.344 fold enrichment over input
14,B14,0.356 fold enrichment over input
15,B15,0.376 fold enrichment over input
16,B16,0.345 fold enrichment over input
17,B17,0.353 fold enrichment over input
18,B18,0.38 fold enrichment over input
19,B19,0.347 fold enrichment over input
20,B20,0.32 fold enrichment over input
21,B21,0.343 fold enrichment over input
22,B22,0.335 fold enrichment over input
23,B23,0.425 fold enrichment over input

# Molecular target: AGO2 A367P (Homo sapiens, UniProt Q9UKV8 1-859, A367P;S387D;S824A;S828D;S831D;S834A)
# Assay: as above
# Conditions: protein: recombinant; tags: His6 (N-terminal, pFastBac HTA)
# In short: as §1
# AGO2 A367P, sequence (Q9UKV8 whole entry A367P/S387D/S824A/S828D/S831D/S834A): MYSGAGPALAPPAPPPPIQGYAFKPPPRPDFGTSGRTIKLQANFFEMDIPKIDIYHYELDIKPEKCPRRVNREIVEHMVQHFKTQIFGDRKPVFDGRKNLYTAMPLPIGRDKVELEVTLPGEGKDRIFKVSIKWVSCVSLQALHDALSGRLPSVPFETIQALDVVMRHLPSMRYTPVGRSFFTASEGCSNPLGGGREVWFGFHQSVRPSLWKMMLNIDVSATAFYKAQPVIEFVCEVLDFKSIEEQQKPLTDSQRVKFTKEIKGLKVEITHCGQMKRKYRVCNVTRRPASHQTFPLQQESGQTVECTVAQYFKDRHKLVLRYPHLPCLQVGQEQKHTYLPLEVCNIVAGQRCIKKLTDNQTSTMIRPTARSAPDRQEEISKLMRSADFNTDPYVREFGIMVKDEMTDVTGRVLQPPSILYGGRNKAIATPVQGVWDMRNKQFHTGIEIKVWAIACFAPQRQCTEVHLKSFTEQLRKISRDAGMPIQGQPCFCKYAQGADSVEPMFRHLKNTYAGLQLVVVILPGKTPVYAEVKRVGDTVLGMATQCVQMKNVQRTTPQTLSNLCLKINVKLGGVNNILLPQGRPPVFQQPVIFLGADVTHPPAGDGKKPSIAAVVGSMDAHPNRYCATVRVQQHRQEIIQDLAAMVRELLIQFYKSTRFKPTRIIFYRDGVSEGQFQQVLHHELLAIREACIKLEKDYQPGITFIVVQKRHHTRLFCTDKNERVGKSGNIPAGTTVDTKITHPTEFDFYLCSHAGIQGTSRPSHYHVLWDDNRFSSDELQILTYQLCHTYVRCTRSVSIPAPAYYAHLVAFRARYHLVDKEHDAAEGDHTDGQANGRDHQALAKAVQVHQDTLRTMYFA
row,Binder,binding signal
1,B1,0.137 fold enrichment over input
2,B2,0.137 fold enrichment over input
3,B3,0.136 fold enrichment over input
4,B4,0.126 fold enrichment over input
5,B5,0.127 fold enrichment over input
6,B6,0.121 fold enrichment over input
7,B7,0.15 fold enrichment over input
8,B8,0.121 fold enrichment over input
9,B9,0.128 fold enrichment over input
10,B10,0.136 fold enrichment over input
11,B11,0.166 fold enrichment over input
12,B12,0.187 fold enrichment over input
13,B13,0.129 fold enrichment over input
14,B14,0.131 fold enrichment over input
15,B15,0.143 fold enrichment over input
16,B16,0.125 fold enrichment over input
17,B17,0.123 fold enrichment over input
18,B18,0.138 fold enrichment over input
19,B19,0.128 fold enrichment over input
20,B20,0.127 fold enrichment over input
21,B21,0.122 fold enrichment over input
22,B22,0.131 fold enrichment over input
23,B23,0.181 fold enrichment over input

# Molecular target: AGO2 T357M (Homo sapiens, UniProt Q9UKV8 1-859, T357M;S387D;S824A;S828D;S831D;S834A)
# Assay: as above
# Conditions: protein: recombinant; tags: His6 (N-terminal, pFastBac HTA)
# In short: as §1
# AGO2 T357M, sequence (Q9UKV8 whole entry T357M/S387D/S824A/S828D/S831D/S834A): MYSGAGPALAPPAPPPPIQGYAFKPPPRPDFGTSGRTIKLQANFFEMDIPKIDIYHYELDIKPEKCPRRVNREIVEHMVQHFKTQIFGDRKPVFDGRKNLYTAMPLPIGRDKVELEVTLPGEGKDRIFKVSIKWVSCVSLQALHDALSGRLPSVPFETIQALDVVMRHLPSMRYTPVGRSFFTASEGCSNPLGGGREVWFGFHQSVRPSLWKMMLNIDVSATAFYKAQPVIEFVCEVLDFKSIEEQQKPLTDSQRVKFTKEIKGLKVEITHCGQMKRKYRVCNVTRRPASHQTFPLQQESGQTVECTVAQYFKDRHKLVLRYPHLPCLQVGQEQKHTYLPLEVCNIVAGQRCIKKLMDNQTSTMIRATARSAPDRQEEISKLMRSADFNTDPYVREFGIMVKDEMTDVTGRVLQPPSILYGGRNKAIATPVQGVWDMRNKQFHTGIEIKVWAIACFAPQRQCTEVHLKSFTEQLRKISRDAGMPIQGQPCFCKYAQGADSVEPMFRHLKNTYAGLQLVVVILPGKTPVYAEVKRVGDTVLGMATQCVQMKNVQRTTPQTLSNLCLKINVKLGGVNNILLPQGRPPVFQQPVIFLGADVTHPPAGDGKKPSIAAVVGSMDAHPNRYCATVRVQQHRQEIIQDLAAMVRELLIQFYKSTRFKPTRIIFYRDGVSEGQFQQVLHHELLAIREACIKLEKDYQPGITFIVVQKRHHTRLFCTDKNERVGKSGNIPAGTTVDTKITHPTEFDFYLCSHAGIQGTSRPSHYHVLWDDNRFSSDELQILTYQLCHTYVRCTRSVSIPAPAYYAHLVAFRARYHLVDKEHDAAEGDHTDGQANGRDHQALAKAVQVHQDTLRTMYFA
row,Binder,binding signal
1,B1,0.54 fold enrichment over input
2,B2,0.462 fold enrichment over input
3,B3,0.541 fold enrichment over input
4,B4,0.522 fold enrichment over input
5,B5,0.449 fold enrichment over input
6,B6,0.4 fold enrichment over input
7,B7,0.48 fold enrichment over input
8,B8,0.475 fold enrichment over input
9,B9,0.445 fold enrichment over input
10,B10,0.495 fold enrichment over input
11,B11,0.544 fold enrichment over input
12,B12,0.545 fold enrichment over input
13,B13,0.483 fold enrichment over input
14,B14,0.51 fold enrichment over input
15,B15,0.478 fold enrichment over input
16,B16,0.468 fold enrichment over input
17,B17,0.462 fold enrichment over input
18,B18,0.553 fold enrichment over input
19,B19,0.482 fold enrichment over input
20,B20,0.448 fold enrichment over input
21,B21,0.425 fold enrichment over input
22,B22,0.447 fold enrichment over input
23,B23,0.539 fold enrichment over input

# Molecular target: AGO2 F182del (Homo sapiens, UniProt Q9UKV8 1-859, S387D;S824A;S828D;S831D;S834A;del182-182)
# Assay: as above
# Conditions: protein: recombinant; tags: His6 (N-terminal, pFastBac HTA)
# In short: as §1
# AGO2 F182del, sequence (Q9UKV8 other isoform, or with tags, fused parts or gaps S387D;S824A;S828D;S831D;S834A;del182-182): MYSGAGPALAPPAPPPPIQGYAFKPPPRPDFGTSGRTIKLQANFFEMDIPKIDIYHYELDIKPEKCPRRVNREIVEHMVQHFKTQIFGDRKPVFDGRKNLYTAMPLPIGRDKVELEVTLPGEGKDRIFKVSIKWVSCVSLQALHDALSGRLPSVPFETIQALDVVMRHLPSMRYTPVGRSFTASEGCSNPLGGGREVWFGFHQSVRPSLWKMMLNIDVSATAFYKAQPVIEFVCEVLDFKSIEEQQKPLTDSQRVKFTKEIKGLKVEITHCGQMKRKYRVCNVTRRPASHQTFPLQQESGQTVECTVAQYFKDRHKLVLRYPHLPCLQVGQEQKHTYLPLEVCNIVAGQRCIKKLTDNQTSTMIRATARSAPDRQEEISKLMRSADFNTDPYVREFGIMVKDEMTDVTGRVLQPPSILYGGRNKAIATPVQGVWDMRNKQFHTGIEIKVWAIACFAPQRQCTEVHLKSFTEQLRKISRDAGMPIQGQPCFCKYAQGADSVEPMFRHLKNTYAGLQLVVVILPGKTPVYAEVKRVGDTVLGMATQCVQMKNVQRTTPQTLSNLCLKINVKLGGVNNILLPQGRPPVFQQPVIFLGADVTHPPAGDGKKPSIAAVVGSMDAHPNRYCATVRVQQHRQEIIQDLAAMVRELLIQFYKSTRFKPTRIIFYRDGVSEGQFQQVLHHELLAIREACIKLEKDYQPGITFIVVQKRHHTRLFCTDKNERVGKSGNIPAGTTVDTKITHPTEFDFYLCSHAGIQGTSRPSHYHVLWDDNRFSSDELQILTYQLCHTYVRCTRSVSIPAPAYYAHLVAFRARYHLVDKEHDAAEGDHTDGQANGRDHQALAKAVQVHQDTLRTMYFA
row,Binder,binding signal
1,B12,0.128 fold enrichment over input
